Reference: PubChem BioAssay (Tox21)
Inconclusive results are not listed. Values without a mark were called inactive. The source made the active and inactive calls. Calls follow the shape of the dose curve; as a rule, active = well fitted activation curve with a large enough effect in the repeat runs; inconclusive = weak or mixed curves; inactive = no such curve, though single readings can be large or run the other way.

These compounds were tested against Aryl hydrocarbon receptor (Homo sapiens) (UniProt P35869) (assay: qHTS assay to identify small molecule that activate the aryl hydrocarbon receptor (AhR) signaling pathway (AID 743085; also: nearly all actives have a fitted effect of over 15% in size;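 as to activation: HG2L7.5c1 human HepG2 liver cells with stably integrated DRE-driven firefly reporter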)). Details: HepG2 AhR-luc (HG2L7.5c1), luciferase, 24 h; series mostly up to 70.3 µM; activation: at the top concentration.
Sequence of Aryl hydrocarbon receptor (Homo sapiens) (P35869 whole entry, looked up): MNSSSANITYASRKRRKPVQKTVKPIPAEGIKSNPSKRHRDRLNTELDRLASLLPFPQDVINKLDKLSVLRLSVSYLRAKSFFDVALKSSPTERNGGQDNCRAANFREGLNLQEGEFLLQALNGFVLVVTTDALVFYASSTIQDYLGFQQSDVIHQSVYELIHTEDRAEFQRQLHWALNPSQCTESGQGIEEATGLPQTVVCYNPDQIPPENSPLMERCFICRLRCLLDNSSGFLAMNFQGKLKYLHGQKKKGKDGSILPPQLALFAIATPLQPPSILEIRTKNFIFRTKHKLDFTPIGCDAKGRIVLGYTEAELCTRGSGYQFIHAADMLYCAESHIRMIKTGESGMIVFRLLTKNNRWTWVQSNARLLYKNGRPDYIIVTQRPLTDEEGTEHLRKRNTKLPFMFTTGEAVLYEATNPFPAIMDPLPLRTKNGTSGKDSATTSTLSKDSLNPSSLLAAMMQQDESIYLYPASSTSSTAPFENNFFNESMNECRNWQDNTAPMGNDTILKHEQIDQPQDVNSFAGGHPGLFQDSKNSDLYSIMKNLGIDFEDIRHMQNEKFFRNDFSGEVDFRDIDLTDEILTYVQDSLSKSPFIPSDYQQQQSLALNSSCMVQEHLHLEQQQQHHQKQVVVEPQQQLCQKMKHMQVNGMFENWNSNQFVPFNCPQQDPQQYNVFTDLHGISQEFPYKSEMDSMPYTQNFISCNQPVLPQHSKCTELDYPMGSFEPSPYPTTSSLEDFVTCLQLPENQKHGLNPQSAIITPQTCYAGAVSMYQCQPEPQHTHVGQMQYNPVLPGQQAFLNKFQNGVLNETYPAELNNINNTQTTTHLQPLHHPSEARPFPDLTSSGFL
From the text: U.S. Tox21 Program National Center for Advancing Translational Sciences [NCATS] NIH Chemical Genomics Center [NCGC] U.S. Environmental Protection Agency [EPA] National Institutes of Environmental Health Sciences [NIEHS] National Toxicology Program [NTP] U.S. Food and Drug Administration [FDA] Tox21 Assay overview: The Aryl hydrocarbon Receptor (AhR), a member of the family of basic helix-loop-helix transcription factors, is crucial to adaptive responses to environmental changes. AhR mediates cellular responses to environmental pollutants such as aromatic hydrocarbons through induction of phase I and II enzymes but also interacts with other nuclear receptor signaling pathways. A cell based HepG2-AhR-luc assay (HG2L7.5c1 cell line, developed by Dr. Michael S. Denison, University of California at Davis, was used to assess the activation of AhR. HepG2 (human hepatocellular carcinoma) cells were stably transfected with an Ah receptor-responsive firefly luciferase reporter gene plasmid containing 20 dioxin responsive elements and luciferase reporter gene. Increased luciferase activity can be used to identify the compounds that induce AhR activation.
Tox21 Assay Protocol Summary: 4000 cells in 5 uL/well were dispensed into white wall/solid bottom 1536-well plates using a Multidrop Combi (Thermo Fisher Scientific Inc., Waltham, MA) dispenser. After the assay plates were incubated at 37C for 5 h, 23 nL of compound or DMSO vehicle was transferred to the assay plates by a pintool station (Kalypsys, San Diego, CA). The plates were incubated at 37C for 24 hr. After 1 ul/well of CellTiter-Fluor reagent (Promega, Madison, WI) was added into the assay plates using a Flying Reagent Dispenser (FRD) (Aurora Discovery, CA), the assay plates were incubated at 37C for 30 min. The fluorescence intensity in the plates was measured using a ViewLux plate reader (PerkinElmer, Shelton, CT), followed by the addition of 4 uL of ONE-Glo Luciferase Assay reagent (Promega) using an FRD (Aurora Discovery). After the assay plates were incubated at room temperature for 30 min, luminescence intensity was measured using a ViewLux plate reader (Perkin Elmer).
% is scaled to controls: 0 for no effect and ±100 for the full control effect; potency is read from the fitted curve at half-maximal effect.

| Compound | activation | Potency |
| --- | --- | --- |
| CN(C)CCN(C)CCN(C)C | 0.748% | – |
| CC(=O)Oc1cccc(C)c1 | -0.489% | – |
| C[N+](C)(CCOc1ccccc1)Cc1cccs1 | -1.32% | – |
| CCCCOCCOC(=O)COc1cc(Cl)c(Cl)cc1Cl | 2.9% | – |
| COc1c(N2CCNC(C)C2)c(F)cc2c(=O)c(C(=O)O)cn(C3CC3)c12 (stereo not given) | -0.454% | – |
| C[C@H]1[C@H](NC(=O)/C(=N/OC(C)(C)C(=O)O)c2csc(N)n2)C(=O)N1S(=O)(=O)O (stereo in doubt) | -0.404% [at 32.5 µM] | – |
| C1CCC2(CCCCO2)OC1 | 0.354% | – |
| CCCCCC(=O)OCCc1ccccc1 | -0.426% | – |
| CCOC(=O)COc1cc(-n2ncc(C(F)(F)F)c(C)c2=O)c(F)cc1Cl | -0.21% | – |
| CCN(Cc1ccccc1)c1ccccc1 | 0.317% | – |
| O=CN(CCO)CCO | -0.956% | – |
| CN(C)C(=O)Oc1ccc[n+](C)c1 | -0.939% | – |
| c1coc(CNc2ncnc3nc[nH]c23)c1 | 7.15% | – |
| O=Cc1cccc(Br)c1 | -2.29% [at 95 µM] | – |
| CCN1C=CN(C)C1C (stereo not given) | 4.43% [at 95 µM] | – |
| COc1ccnc(CS(=O)c2nc3cc(OC(F)F)ccc3[nH]2)c1OC (stereo not given) | – | 3.35 µM (active) |
| Cc1ccc(C(=O)c2ccc(CC(=O)O)n2C)cc1 | 0.327% [at 32.5 µM] | – |
| C=C[Si](OC(C)=O)(OC(C)=O)OC(C)=O | 2.63% | – |
| CC[C@H]1OC(=O)[C@H](C)[C@@H](O[C@H]2C[C@@](C)(OC)[C@@H](O)[C@H](C)O2)[C@H](C)[C@@H](O[C@@H]2O[C@H](C)C[C@H](N(C)C)[C@H]2O)[C@](C)(OC)C[C@@H](C)C(=O)[C@H](C)[C@@H](O)[C@]1(C)O | – | inactive |
| CCCC[N+](C)(CCCC)CCCC | -0.0074% | – |

| Compound | activation | Potency |
| --- | --- | --- |
| CCCCCCCCN1CCCC1=O | -0.2% | – |
| CO[Si](C)(OC)c1ccccc1 | -0.407% | – |
| CC1=CCC(O)(C(C)C)CC1 (stereo not given) | -1.13% | – |
| CCCCCCCCCCOc1cc2c(=O)c(C(=O)OCC)c[nH]c2cc1OCC | 0.304% | – |
| CO/N=C(\C(=O)N[C@@H]1C(=O)N2C(C(=O)O)=C(CSc3nc(=O)c(O)nn3C)CS[C@H]12)c1csc(N)n1 | -0.408% | – |
| CC12CCC(C(=O)C1=O)C2(C)C (stereo not given) | 0.0125% [at 95 µM] | – |
| CCCCN(CCC(=O)OCC)C(C)=O | -0.543% | – |
| O=C(O)CNC(=O)c1ccc(CO)o1 | 4.06% | – |
| CC(CC=O)CC(C)(C)C (stereo not given) | -1.49% | – |
| CC(C)(C)c1ccc(-c2ccc(C(C)(C)C)cc2)cc1 | -0.651% | – |
| O=C(CO)[C@@H](O)[C@H](O)[C@H](O)CO | – | inactive |
| C=CCCC(=O)O | -0.0813% | – |
| C=CC(C)(CCC=C(C)C)OC(=O)CC (stereo not given) | 0.574% | – |
| CCCCCCCCCCCCSC | -0.566% | – |
| C[C@@H]1CCC[C@H](C)N1 | -0.614% [at 32.5 µM] | – |
| C[N+]1(C)[C@@H]2CC(OC(=O)[C@H](CO)c3ccccc3)C[C@H]1[C@@H]1O[C@@H]12 (stereo not given in full) | -1.34% | – |
| CCCC(C)C(=O)OCC (stereo not given) | -1.04% | – |
| Cc1ccc(C(=O)c2ccccc2)cc1 | 6.57% | – |
| O=C1c2ccccc2C(=O)c2cc(O)ccc21 | – | 61.2 µM (active) |
| CCCCCCCCCCCCCCC(=O)O | 2.39% | – |
